The text below walks through data of PubChem BioAssay (EPA / NIEHS).

Structures are written as SMILES. “And” between values parts separate entries of the source, which are not always exact repeats. Equal entries are not always repeated. Where a structure was tested more than once in an assay, its records may differ in their call. The source made the active and inactive calls. How the source made its calls: active means hit-call score of the fitted dose curve at least 0.9, where 1 is the maximum; inactive means score below 0.9.

Read-out in the test: Apolipoprotein A-V (APOA5) gene, APOA5 (gene 116519)
Nature of the test: LTEA_HepaRG_APOA5: Life Technologies and Expression Analysis (LTEA) Assay for Apolipoprotein A-V (APOA5) gene using HepaRG (AID 2283474). The settings on record: mRNA level, 48 h; actives raise or lower the signal. Here is the method:
LTEA_HepaRG is a cell based, multiplexed-readout assay that uses HepaRG, a human liver cell line, with measurements taken at 48 hours after chemical dosing on a 96-well plate.LTEA_HepaRG_APOA5 is one of 102 assay component(s) measured in the LTEA HepaRG cell culture assay. It is a marker of Steatosis.Data from the assay component LTEA_HepaRG_APOA5 was analyzed into 1 endpoint. This assay endpoint, LTEA_HepaRG_APOA5, was analyzed with bidirectional fitting relative to DMSO as the negative control and baseline of activity. Using a type of inducible reporter, measures of mRNA induction for gain or loss-of-signal activity can be used to understand regulation of transcription factor activity. To generalize the intended target to other relatable targets, this assay endpoint is annotated to the apolipoprotein intended target family, where the subfamily is Steatosis.
A total of 1060 chemcials from the ToxCast library were tested in eight-point concentration-response experiments. Cell culture and cytotoxicity assays were conducted at Thermo Fisher Scientific's Custom Services facility (Madison, WI). A single lot of human HepaRG cells (Thermo Fisher Scientific, Frederick, MD) was used for the cell culture experiments. 96-well format collagen type I coated plates of human HepaRG cells were prepared using established methods. Briefly, cryopreserved HepaRG cells were thawed, plated at a density of approximately 100,000 cells/well in HepaRG Thaw, Plate, and General Purpose media (HPRG770, Thermo Fisher Scientific), and incubated for 48 hours. 0.5% DMSO was selected as vehicle control to balance the requisite need of DMSO in HepaRG cultures to maintain differentiation (for example, baseline metabolism, proportions of hepatocytes vs. cholangiocytes), while enabling further hepatic receptor pathway activation (for example, PXR and CAR) in response to chemical exposure. 48 hours after plating, the culture medium was replaced with HepaRG Serum-Free Incudtion Media. Cells were exposed to each test chemical in duplicate and maintained in CO2 incubators for another 48 hours. Chemical plates were thawed to room temperature and 200x concentrations of treatment groups were prepared. 8-point conentration-reponse curves were made with the highest exposure at 100 uM, followed by half-log dilutions, all in 0.5% DMSO. Each test plate contained variouse controls, induction positive controls (1mM phenobarbital), cytotoxicity positive controls ([…] aflatoxin B1), vehicle controls (0.5% DMSO), and total lysis controls (0.5% DMSO). Cell morphology images were taken using an Essen IncuCyte FLR automated microscope, with six 96-well plates imaged in about 24 minutes. Images were captured and exported and JPEG files. Spent culture media was transfered to black-well plates for the LDH assay, and remaining media was sorted at -80 C for later use. Cells were treated with RLT buffer and frozen until shipped for gene expression analysis. Total RNA was isolated from the cell suspension in 75 uL of Buffer RLT (Qiagen, Germantown, MD 20874) by Quintiles/Expression Analysis (Durham, NC) using a custom isolation procedure. Total RNA from each plate well was transferred to a preamplification plate. Fluidigm's 96.96 Dynamic ArrayTM (Fluidigm, Amsterdam, the Netherlands) technology was used for gene expression analyses by quantitative reverse transcription polymerase chain reaction (qRT-PCR, performed by Quintiles/Expression Analysis, Durham, NC)89. Standard TaqManTM Assays (Applied Biosystems/ThermoFisher Scientific, Foster City, CA) were used to assess the expression of 93 genes selected based on their selectivity and sensitivity to important hepatic receptors known to be modulated by environmental chemicals; importance in human hepatocyte functionality; and hepatotoxicity. […]
For the compound `O=C(O)CCCOc1ccc(Cl)cc1Cl`, the compound was classed as inactive. Same read-out and setting: the result for `O=C1c2ccccc2C(=O)N1SC(Cl)(Cl)Cl` reads “inactive”; that for `COP(=S)(OC)Oc1ccc(SC)c(C)c1`, “inactive”; that for `CCC(C)(NC(=O)c1cc(Cl)c(C)c(Cl)c1)C(=O)CCl` (stereo not given), “inactive”. Turning to `CCOCN(C(=O)CCl)c1c(C)cccc1CC`, the AC50 was 79.4 µM (active). As to `Oc1cc(Cl)ccc1Oc1ccc(Cl)cc1Cl`, the compound was called inactive; the AC50 was 51 µM (active) and 81.5 µM (active). Take `Cc1[nH]c(=O)n(C(C)(C)C)c(=O)c1Cl`: the outcome was inactive. For `CCOC1Oc2ccc(OS(C)(=O)=O)cc2C1(C)C` (stereo not given), the AC50 is 77 µM (active).

With `N#CN`, the result was inactive. On the same count and under the same terms, the value for `CC(C)OC(=O)Nc1cccc(Cl)c1` was “inactive”.

Regarding `CC1(c2ccc(Oc3ccccc3)cc2)OC(=O)N(Nc2ccccc2)C1=O` (stereo not given), the AC50 was 28.3 µM (active).

As to `CCC(C)(C)C(=O)OC1=C(c2ccc(Cl)cc2Cl)C(=O)OC12CCCCC2`, the AC50 is 50 µM (active).

With `O=C(O)C(F)(F)C(F)(F)C(F)(F)C(F)(F)C(F)(F)C(F)(F)C(F)(F)F`, the compound was called inactive. The same measure, in the same setting: the value for `O=[N+]([O-])c1c(Cl)c(Cl)c(Cl)c(Cl)c1Cl` was “inactive”; that for `O=C(O)COc1ccc(Cl)cc1Cl` was “inactive”; that for `CC1(C)C(C=C(Cl)Cl)C1C(=O)OC(C#N)c1ccc(F)c(Oc2ccccc2)c1` (stereo not given) was “inactive”. Still for that read-out and setting: the result for `CN1CSC(=S)N(C)C1` reads “inactive”. For the compound `CNC(=O)Oc1ccccc1OC(C)C`, the compound was called inactive. On the same count and under the same terms, the value for `CCc1ccc(C(=O)NN(C(=O)c2cc(C)cc(C)c2)C(C)(C)C)cc1` was “inactive”. Consider `O=S(=O)(O)C(F)(F)C(F)(F)C(F)(F)C(F)(F)C(F)(F)C(F)(F)C(F)(F)C(F)(F)F`, for which the outcome was inactive and the AC50 is 34.1 µM (active).

Turning to `CCN(CC)C(=O)SCc1ccc(Cl)cc1`, the result was inactive. Turning to `CC(C)N(C(=O)COc1nnc(C(F)(F)F)s1)c1ccc(F)cc1`, the AC50 was 78.4 µM (active).

Take `CC(C)(C)C(O)C(Oc1ccc(Cl)cc1)n1cncn1` (stereo not given): the call was inactive and the half-maximal activity concentration (AC50) was 50 µM (active).

On to `Clc1ccccc1-c1nnc(-c2ccccc2Cl)nn1`, for which the result was inactive. As for `CNC(=O)Oc1cccc(N=CN(C)C)c1`, the call was inactive. `O=S1OCC2C(CO1)C1(Cl)C(Cl)=C(Cl)C2(Cl)C1(Cl)Cl` (stereo not given): the AC50 was 63.8 µM (active). On the same count and under the same terms, the value for `C#CCN1C(=O)COc2cc(F)c(N3C(=O)C4=C(CCCC4)C3=O)cc21` was 23.1 µM (active). On to `CCCN(CCC)c1c([N+](=O)[O-])cc(C(F)(F)F)cc1[N+](=O)[O-]`, for which the compound was classed as inactive. In the case of `Oc1ccc(Cl)cc1Cc1ccccc1`, the result was inactive and the AC50 was 79.8 µM (active). Turning to `CCCN(CCOc1c(Cl)cc(Cl)cc1Cl)C(=O)n1ccnc1`, the AC50 was 39 µM (active). Take `O=[N+]([O-])/N=C1\NCCN1Cc1ccc(Cl)nc1`: the call was inactive. Still for that read-out and setting: the value for `N#Cc1c(Cl)c(Cl)c(Cl)c(C#N)c1Cl` was “inactive”.

On to `CC[C@H](C)[C@H]1O[C@]2(C=C[C@@H]1C)C[C@@H]1C[C@@H](C/C=C(\C)[C@@H](O[C@H]3C[C@H](OC)[C@@H](O[C@H]4C[C@H](OC)[C@@H](O)[C@H](C)O4)[C@H](C)O3)[C@@H](C)/C=C/C=C3\CO[C@@H]4[C@H](O)C(C)=C[C@@H](C(=O)O1)[C@]34O)O2` (tested in a mixture with another compound), for which the AC50 was 13.6 µM (active). With `CNC(=O)/C=C(\C)OP(=O)(OC)OC`, the call was inactive. The same measure, in the same setting: the result for `ClC1C(Cl)C(Cl)C(Cl)C(Cl)C1Cl` (stereo not given) reads “inactive”; that for `COP(=S)(OC)Oc1ccc([N+](=O)[O-])cc1`, “inactive”.
